Reference: PubChem BioAssay AID624305 (National Center for Advancing Translational Sciences (NCATS), 2012)
Inconclusive results are not listed. A number with no mark means an inactive call. The source made the active and inactive calls. Calls come from the whole dose curve; as a rule, active = well fitted activation curve with a large enough effect; inconclusive = small, poorly fitted or top-dose-only effect; inactive = no such curve, though single readings can be large or run the other way.

assay: qHTS assay for re-activators of p53 using a Luc reporter: Hit Validation; details: p53-responsive luciferase reporter cells, luminescence, H1299 line expressing heat-sensitive Ala138Val p53; series mostly up to 46.1 µM; activation: at the top concentration; note: nearly all actives have a fitted effect of over 75% in size; for activation: 0% is about no effect
In short: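 H1299 (p53-null) cells stably carrying p53-A138V and a BP100-luciferase reporter, 1000 cells/well, treated 24 h at 37 deg C. Compounds at several concentrations, 1:5 dilution; nocodazole control; luminescence read after 10 min with detection reagent.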
Potency is the fitted concentration of half-maximal effect.

Structure (SMILES) | activation | Potency
Cc1ccc(C(=O)NC2CC2)cc1S(=O)(=O)N1CCOCC1 | 12.5% | –
CC(=O)c1ccc(N2Cc3ccccc3C2=NC(=O)c2cccs2)cc1 | 41.7% | –
Cc1cc(C)c2nc(NNC(=O)c3ccc(S(=O)(=O)N4CCc5ccccc5C4)cc3)sc2c1 | 352% | –
O=C(Nc1cccc(N=Cc2cc(Cl)cc(Br)c2O)c1)c1ccco1 | 6.77% | –
O=C(CNc1ccccc1)N/N=C/c1c[nH]c2ccccc12 | 25.5% | –
O=C(CCc1nc(-c2ccccc2)no1)N1CCCC1 | 42.2% | –
O=C(Nc1nnc(-c2cccs2)o1)c1cccc(C(F)(F)F)c1 | -4.17% | –
Cc1ccn2c(c1)nc(=S)n2C(=O)c1ccccc1 | – | 0.731 µM (active)
Cc1ccc(C)c(Oc2cc(NC(=O)CCCn3nc(C)c([N+](=O)[O-])c3C)cc([N+](=O)[O-])c2)c1 | -32.8% | –
CC(C)CC(NC(=O)C1CCC(=O)N1)C(=O)NC(CC(C)C)C(=O)N1CCCC1C(N)=O (stereo not drawn) | -19.8% | –
C=CCSC1=N/C(=C\c2cc(OCC)c(OC(C)=O)c([N+](=O)[O-])c2)C(=O)S1 | 4.17% | –
CCN(CC)C(=O)CSc1ncnc2c(-c3cccs3)nsc12 | 20.3% | –
Nc1nonc1-n1nnc(C(=O)N/N=C/c2ccc(Br)cc2)c1CSC1=NCCS1 | – | 3.66 µM (active)
O=C(N/N=C/c1cn(-c2ccccc2)nc1-c1cc2ccccc2o1)c1ccccc1Br | – | 7.31 µM (active)
Cc1cnc(C(=O)OCC(=O)c2csc(N3CCCCC3)n2)cn1 | 25% | –
O=C(c1ccc(N2CCN(S(=O)(=O)c3ccccc3)CC2)c([N+](=O)[O-])c1)N1CCOCC1 | 17.2% | –
Cc1ccc2oc(-c3ccc(C)c(NC(=S)NC(=O)c4cccs4)c3)nc2c1 | – | 4.61 µM (active)
Cc1ccc(C)c(OCC(O)CN2C(C)CCCC2C)c1 (stereo not drawn) | 24% | –
Cc1c(/C(O)=C2/C(=O)C(=O)N(Cc3cccnc3)C2c2cccs2)cnn1-c1ccccc1 (stereo not drawn) | – | 8.2 µM (active)

Structure (SMILES) | activation | Potency
Cc1ccc(C(=O)c2c3ccc([N+](=O)[O-])cc3[n+]([O-])n2CCCN)cc1 | 15.1% | –
O=[N+]([O-])c1cc(C(F)(F)F)ccc1NCCc1c[nH]c2ccccc12 | 5.73% | –
O=C(N/N=C/c1cccs1)c1n[nH]c2c1CCC2 | – | 0.517 µM (active)
Cc1nc(SCC(=O)Nc2nccs2)c(C#N)c(C)c1C | – | 0.651 µM (active)
CCCCCCC[C@@H](C/C=C/CCC(=O)N(C)C/C(=C/Cl)C/C(=C\C(=O)N1CC(OC)=CC1=O)OC)OC | – | 5.8 µM (active)
COc1ccc2c(=O)c(-c3nc(C)cs3)coc2c1 | – | 2.06 µM (active)
COC(=O)c1sccc1N/N=C/c1cccc(OC)c1O | – | 0.146 µM (active)
O=C(NCC1CCCO1)c1ccc(NC(=O)c2cccc([N+](=O)[O-])c2)cc1 (stereo not drawn) | 0% | –
O=C(CCC1CCCC1)Nc1ccc(Br)cn1 | – | 11.6 µM (active)
CCN(Cc1ccccc1)C(=O)CN1C(=S)NC(C)(C)CC1C (stereo not drawn) | -15.4% [at 9.22 µM] | –
COc1ccc(C(C#N)N2N=C(c3ccccc3)CC2c2ccccc2)cc1OC (stereo not drawn) | -1.56% | –
CCCCC(=O)Nc1cccc(NC(=S)NC(=O)Cc2ccccc2)c1 | -23.4% | –
COc1cc(CNC2CCCCCCC2)c(Br)cc1OCCO | 26% | –
COc1ccc2[nH]c(=O)c3c(c2c1)OC(C)(C)C=C3 | -19.3% | –
Cc1ccc2nc(-c3ccc(NC(=O)CN4C(=O)c5ccccc5C4=O)cc3)sc2c1 | – | 5.17 µM (active)
Cc1cccc(C)c1Nc1c(-c2ccccn2)nc2ccccn12 | 14.1% | –
COCCN(Cc1cn[nH]c1-c1ccc2cc(OC)ccc2c1)C(C)C | 31.8% | –
Cc1cc(C(F)(F)F)c(C#N)c(SCC(=O)Nc2nc3ccccc3s2)n1 | – | 1.46 µM (active)
COc1ccccc1NC(CC(=O)c1ccccc1)C(=O)OCC(=O)c1ccc(C)cc1 (stereo not drawn) | – | 0.206 µM (active)
